Bioassay records (PubChem BioAssay)
EPAC2 ag – activates human EPAC2 exchange factor; Q8WZA2; EPAC2 activation, biochemical qHTS; response scale: 100% = 6.5 mM cAMP response; Potency, µM (highest dose often 154 µM), hits mostly activators; 0.079% of 360,000 active; AID 720711; also: nearly all actives have a fitted effect of over 50% in size
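Setup: EPAC2 100 nM, labeled Rap1B complex 250 nM, free GDP 50 uM. Compound titrations pinned in, brief spin, 5 min room temperature incubation. Kinetic fluorescence read over 30 min, normalized to 6.5 mM cAMP.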
EPAC1 agonist – agonists of human EPAC1 | EPAC1 agonist qHTS, biochemical assay; response scale: 100% = response to 6.5 mM cAMP | Potency, µM (titrated, usually from 154 µM), actives largely listed as activators | 0.073% of 360,000 active; also: nearly all actives have a fitted effect of over 60% in size
Target sequence (O95398 whole entry, looked up): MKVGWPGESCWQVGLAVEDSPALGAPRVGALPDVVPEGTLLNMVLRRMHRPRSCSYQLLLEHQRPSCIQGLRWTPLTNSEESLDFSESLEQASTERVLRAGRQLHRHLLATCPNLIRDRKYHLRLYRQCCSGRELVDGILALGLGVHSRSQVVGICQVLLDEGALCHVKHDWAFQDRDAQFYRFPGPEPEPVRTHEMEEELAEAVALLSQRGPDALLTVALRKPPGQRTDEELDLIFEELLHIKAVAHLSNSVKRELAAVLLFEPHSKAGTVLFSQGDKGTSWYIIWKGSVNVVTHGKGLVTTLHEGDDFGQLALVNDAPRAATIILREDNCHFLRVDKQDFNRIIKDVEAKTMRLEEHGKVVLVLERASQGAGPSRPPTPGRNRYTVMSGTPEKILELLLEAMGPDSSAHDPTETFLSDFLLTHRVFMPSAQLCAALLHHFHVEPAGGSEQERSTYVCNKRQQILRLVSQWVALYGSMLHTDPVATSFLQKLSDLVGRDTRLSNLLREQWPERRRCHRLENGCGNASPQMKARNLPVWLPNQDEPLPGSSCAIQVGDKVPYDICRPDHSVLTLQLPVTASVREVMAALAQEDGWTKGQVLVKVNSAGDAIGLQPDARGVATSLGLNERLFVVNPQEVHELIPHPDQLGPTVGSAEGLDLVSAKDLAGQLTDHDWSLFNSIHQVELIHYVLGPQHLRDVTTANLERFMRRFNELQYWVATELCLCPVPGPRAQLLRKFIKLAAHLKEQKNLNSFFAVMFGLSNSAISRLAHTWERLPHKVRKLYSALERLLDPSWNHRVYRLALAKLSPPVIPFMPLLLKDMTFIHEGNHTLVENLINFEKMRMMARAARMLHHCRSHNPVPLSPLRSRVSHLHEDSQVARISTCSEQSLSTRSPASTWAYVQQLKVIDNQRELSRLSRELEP
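Fluorescent GDP-exchange assay: 100 nM EPAC1 with 250 nM Rap1B preloaded with BODIPY-GDP and 50 uM GDP; compounds tested as concentration series, 5 min at room temperature, then read every 5 min for 30 min (ex 480/em 540 nm); normalized to 6.5 mM cAMP.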
EPAC2 antag – blocks human EPAC2 exchange factor. Q8WZA2. EPAC2 GEF exchange of Rap1B-BODIPY-GDP, fluorescence. Potency, µM (top dose mostly 114 µM), actives largely listed as inhibitors. 0.18% of 360,000 active; also: nearly all actives have a fitted effect of over 45% in size
EPAC1 antagonist – blocks human EPAC1 exchange factor | AID 720709 | EPAC1 GEF assay, Rap1b-BODIPY-GDP exchange fluorescence | Potency, µM (top dose mostly 115 µM), hits mostly inhibitors | 0.14% of 360,000 active | O95398; also: nearly all actives have a fitted effect of over 50% in size
Hits are given with their value; - = inactive; ? = inconclusive. An excerpt weighted towards active compounds, which were near 0.38% of everything screened. Calls follow the shape of the dose curve; as a rule, active = well fitted curve in the direction sought with a large enough effect; inconclusive = small, poorly fitted or top-dose-only effect, or another doubt; inactive = no such curve, though single readings can be large; an effect the other way counts as inactive or inconclusive.

SMILES	EPAC2 ag	EPAC1 agonist	EPAC2 antag	EPAC1 antagonist
CN1CCN(C(=O)c2ccc(-c3ccc(F)c(F)c3)c3ccoc23)CC1	-	-	-	-
COc1ccccc1N1CCN(c2ccc3c(c2)S(=O)(=O)c2cccc(C(=O)NCC4CC4)c2C3=O)CC1	-	-	?	22µM
CC1(C)CC[C@]2(C(=O)O[C@@H]3O[C@H](CO)[C@@H](O)[C@H](O)[C@H]3O)CC[C@]3(C)C(=CCC4[C@@]5(C)CC[C@H](O[C@@H]6O[C@H](C(=O)O)[C@@H](O[C@H]7OC[C@@H](O)[C@@H](O)[C@@H]7O)[C@H](O)[C@H]6O)C(C)(C)C5CC[C@]43C)[C@@H]2C1 (stereo partly drawn)	-	-	-	-
O=S(=O)(O)c1cc(O)c2c(O)c(N=Nc3cc(Cl)ccc3O)c(S(=O)(=O)O)cc2c1	-	-	28µM	?
COc1ccc(OCC(=O)Nc2ccc(C(=O)Nc3ccccc3C(=O)O)cc2)cc1	-	-	-	-
Cc1nc(Nc2cnc(/C=C/c3cc(C(=O)Nc4cccc(C(F)(F)F)c4)ccc3C)cn2)cc(N2CCNCC2)n1	?	-	50.1µM	-
CN1CC=C2C(C#N)=C(N)C(C#N)(C#N)[C@H](c3cccs3)[C@H]2C1	-	-	-	-
COc1cc(NC(=S)NCCC(c2ccccc2)c2ccccc2)cc(OC)c1	-	89µM	-	-
O=C(CSc1nc2ccccc2o1)NCc1ccc2c(c1)OCO2	-	-	22.4µM	-
O=C1NC[C@@H](CCCCN2C[C@H](Cc3ccc(O)cc3)N(CCc3ccc(O)cc3)C(=O)C2=O)N(CC2CCCCC2)C1=O	-	-	-	-
COC(=O)CCC(C)C1CCC2C3C(OC(C)=O)CC4CC(O)CCC4(C)C3CC(O)C12C (stereo not drawn)	-	-	-	-
COc1ccc(Oc2nc(-c3ccccn3)ncc2OC)cc1	-	-	-	-
N=C1/C(=C\c2coc3ccccc3c2=O)C(=O)N=C2SC(c3ccncc3)=NN12	63µM	100µM	-	-
CCc1nnc(NS(=O)(=O)c2ccc(NC(=S)NC(=O)c3ccc(Br)cc3)cc2)s1	-	-	-	56.2µM
O=C(NCc1ccc2c(c1)OCO2)C(=O)NCC1OCCCN1S(=O)(=O)c1ccccc1 (stereo not drawn)	-	-	-	-
Cc1ccc(N=Cc2sc(O)c3ccccc23)c(C)c1	100µM	-	-	-
O=C(Nc1c(-c2ccccc2)[nH][nH]c1=O)c1ccc2c(c1)OCO2	-	-	-	-
CC(NC(=O)c1ccco1)C(=O)N1CCN(C(c2ccccc2)c2ccccc2)CC1 (stereo not drawn)	-	-	-	-
OCc1ccc2c(c1)c(-c1ccc3c(c1)OCCO3)c(-c1ccccc1)n2-c1ccccc1	-	-	-	-
C[C@@H]1CN([C@H](C)CO)C(=O)CCCn2nncc2CO[C@H]1CN(C)Cc1ccc(C(F)(F)F)cc1	-	-	-	-
CCOC(=O)c1ccc(N2C(=O)C3C(/C=C/c4ccccc4)OC4(C(=O)c5ccccc5C4=O)C3C2=O)cc1 (stereo not drawn)	-	-	-	100µM
COC(=O)C1=NN(c2ccc(C)cc2)C2(S1)SC(C(C)=O)=C(C)N2c1ccccc1 (stereo not drawn)	-	-	3.2µM	-
O=C(Nc1c(-c2ccc3c(c2)OCO3)[nH][nH]c1=O)c1ccccc1	-	-	?	35.5µM
COc1cc(/C=C2/CC/C(=C/c3ccc(O)c(OC)c3)C2=O)ccc1O	-	-	-	-
Clc1ccc(CON/C=N/c2ncnc3sccc23)cc1	7.9µM	-	-	-
SMILES	EPAC2 ag	EPAC1 agonist	EPAC2 antag	EPAC1 antagonist
CCC1(c2ccccc2)NC(=O)N(CC(=O)Nc2ccc(OC)nc2)C1=O (stereo not drawn)	?	100µM	-	-
CCC(CC)CN1CCC(CN2C(=S)NC[C@@H]2CC(C)C)CC1	-	-	-	-
COc1cccc(COC(=O)c2ccc3c(c2)NC(=O)C(C)S3)c1OC (stereo not drawn)	-	-	-	-
O=C1c2ccccc2S(=O)(=O)c2cc(N3CCC(C(=O)N4CCCCC4)CC3)ccc21	25µM	79µM	-	-
CC(NC(=O)COc1ccccc1-c1ccccc1)c1ccccc1 (stereo not drawn)	-	-	39.8µM	-
Cc1ccc(F)c(NC(=O)/C(C#N)=C(\O)c2ccc(C(C)(C)C)cc2)c1	-	-	-	56µM
O=C(O)c1[nH]c2ccccc2c1C(c1cc(Br)ccc1O)c1c(C(=O)O)[nH]c2ccccc12	-	-	-	45µM
O=C(CSc1nc2ccccc2o1)N/N=C/c1ccccc1	-	-	-	-
CC(C)C1Nc2ccc(S(N)(=O)=O)cc2C2C=CCC21 (stereo not drawn)	-	-	-	-
O=C([C@@H]1CCCN1C1=NS(=O)(=O)c2ccccc21)N1CCN(c2ccccc2)CC1	-	-	-	-
CCCC1C2CN(C(C)C)CC=C2C(C#N)=C(N)C1(C#N)C#N (stereo not drawn)	56.2µM	63.1µM	35.5µM	?
